# Measurements reported in PubChem BioAssay AID504339 (National Center for Advancing Translational Sciences (NCATS), 2011).
# Screen size: about 390,000 compounds; about 17,000 (4.4%) were called active. About 8% were inconclusive and are not listed. Shown is part of a subset that was picked to be rich in actives. A number with no mark means an inactive call. Calls follow the shape of the dose curve; as a rule, active = well fitted inhibition curve with a large enough effect; inconclusive = small, poorly fitted or top-dose-only effect; inactive = no such curve, though single readings can be large or run the other way.
# Molecular target: Lysine-specific demethylase 4A (Homo sapiens) (UniProt O75164)
# Sequence (O75164 whole entry, looked up, the tested form may be a part): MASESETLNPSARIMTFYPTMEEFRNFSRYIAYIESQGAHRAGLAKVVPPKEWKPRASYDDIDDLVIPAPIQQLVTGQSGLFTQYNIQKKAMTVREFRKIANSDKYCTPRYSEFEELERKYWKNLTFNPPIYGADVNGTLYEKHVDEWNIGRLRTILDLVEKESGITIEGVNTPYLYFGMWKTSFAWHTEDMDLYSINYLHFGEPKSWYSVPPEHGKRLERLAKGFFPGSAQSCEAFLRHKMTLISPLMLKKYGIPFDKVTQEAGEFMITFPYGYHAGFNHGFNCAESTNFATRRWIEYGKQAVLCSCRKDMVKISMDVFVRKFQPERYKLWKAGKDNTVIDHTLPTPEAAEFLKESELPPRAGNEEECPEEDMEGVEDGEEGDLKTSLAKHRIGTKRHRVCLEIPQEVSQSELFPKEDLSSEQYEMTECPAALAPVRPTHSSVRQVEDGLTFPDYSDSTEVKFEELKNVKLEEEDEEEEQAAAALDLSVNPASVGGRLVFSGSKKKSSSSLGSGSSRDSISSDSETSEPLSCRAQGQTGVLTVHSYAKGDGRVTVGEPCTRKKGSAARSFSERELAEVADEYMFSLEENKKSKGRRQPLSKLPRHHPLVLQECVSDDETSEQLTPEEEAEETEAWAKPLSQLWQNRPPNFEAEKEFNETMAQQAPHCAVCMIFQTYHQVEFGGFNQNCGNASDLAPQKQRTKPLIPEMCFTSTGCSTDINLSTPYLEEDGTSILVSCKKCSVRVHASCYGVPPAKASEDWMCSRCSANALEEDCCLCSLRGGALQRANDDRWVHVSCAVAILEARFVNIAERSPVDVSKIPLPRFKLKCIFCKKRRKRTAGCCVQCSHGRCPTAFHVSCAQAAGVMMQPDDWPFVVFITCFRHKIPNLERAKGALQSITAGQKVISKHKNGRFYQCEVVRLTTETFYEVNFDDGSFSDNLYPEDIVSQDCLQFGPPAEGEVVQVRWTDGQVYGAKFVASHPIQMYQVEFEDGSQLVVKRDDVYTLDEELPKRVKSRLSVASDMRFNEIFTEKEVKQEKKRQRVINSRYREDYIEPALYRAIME
# Test: qHTS Assay for Inhibitors of JMJD2A-Tudor Domain; also: nearly all actives have a fitted effect of over 50% in size
# Settings: AlphaScreen JMJD2A-Tudor / H3K4me3 peptide binding; series mostly up to 114 µM; activity change, negative = inhibition: at the top concentration
# % is scaled to controls: 0 for no effect and ±100 for the full control effect; potency is read from the fitted curve at half-maximal effect.
Compound,"activity change, negative = inhibition",Potency
CCCCN(CC)CCCNC(=O)c1nn(C)c2c1CS(=O)(=O)c1ccccc1-2,-9.21%,
C=CCOc1ccc(/C=C2/C(=O)ON=C2C)cc1OCC,-5.42%,
Fc1ccc(CN2CCc3nc(Nc4ccccc4)ncc3C2)cc1F,-25.8%,
COc1ccccc1-c1nnc(NC(=O)c2cccc(N3C(=O)CCC3=O)c2)o1,,35.5 µM (active)
O=C(NCc1nnc(C(=O)Nc2ccc(C(F)(F)F)cc2Cl)o1)c1ccccc1,-20.5%,
O=C(Nc1ccccc1F)C(c1ccccc1)N1Cc2ccccc2C1=O (stereo not given),-11.9%,
CC(C)Cn1c(C2CC(=O)N(c3ccccc3Cl)C2)nc2ccccc21 (stereo not given),-2.01%,
COc1cccc(CNC(=O)CCc2nc(-c3ccc(C)cc3)no2)c1,9.25%,
CC1CCCCN1S(=O)(=O)CCNC(=O)c1ccccc1 (stereo not given),-2.72%,
COc1cc(Cl)c(C)cc1NC(=O)CCc1nc2cccnc2n1Cc1cccs1,-17.5%,
COc1cccc(CNCc2ccc3c(c2)OCO3)c1,,1.78 µM (active)
COc1c(O)cc2oc(-c3ccc(O)c(O)c3)cc(=O)c2c1O,,31.6 µM (active)
COc1ccc(C2Sc3ccccc3NC3=C2C(=O)c2ccccc23)c(OC)c1OC (stereo not given),,14.1 µM (active)
O=C(CN1C(=O)C2C3C=CC(C3)C2C1=O)NCCc1ccccc1Cl (stereo not given),-6.94%,
O=C(CSc1nc(-c2ccccc2)cs1)Nc1cccc([N+](=O)[O-])c1,-34.1%,
COc1ccccc1NC1=NC(c2ccc(Cl)cc2)N=C(N)N1 (stereo not given),-20.7%,
Cc1ccc(Cl)cc1NC(=O)CCC(=O)N1CC(C)Sc2ccccc21 (stereo not given),0%,
CCOC(=O)c1c(C)oc2ccc(N(C(=O)c3ccncc3)S(=O)(=O)c3ccc(CC)cc3)cc12,-29.1%,
CCc1ccccc1NC(=O)Cn1c(=O)n(-c2cccc(C)c2)c(=O)c2c1c1cc(OC)ccc1n2C,7.93%,
Cc1ccc(OCc2nnc(SC3CCc4ccccc4C3=O)n2C)cc1 (stereo not given),,28.2 µM (active)
COC(=O)C(C)Oc1ccc2c(c1)O/C(=C\c1cccc(Br)c1)C2=O (stereo not given),-35.5%,
O=C(Cn1c(=O)n(Cc2cccs2)c(=O)c2cccnc21)Nc1ccc(F)cc1,-9.09%,
CCOC(=O)c1c(SCC(=O)Nc2cccc(C)c2C)nc(=O)[nH]c1C,-0.974%,
Cc1cccc(NC(=O)Cn2cc(S(=O)(=O)Cc3ccccc3Cl)c3ccccc32)c1,-14.9%,
NC(=O)C1CCN(C2OC(=O)c3ccccc32)CC1 (stereo not given),-12.3%,

Compound,"activity change, negative = inhibition",Potency
COc1ccccc1CN1CCN(C(c2ccccc2)c2ccccc2)CC1,,50.1 µM (active)
COc1cc(/C=N/NC(=O)c2ccoc2C)ccc1OCCN1CCCCC1,-17.4%,
O=C(NCCc1ccc(Cl)cc1)c1cccc(N2CCCC2=O)c1,-2.78%,
CCN(CC)c1ccc(NC(=O)Cn2nc3c(cc2=O)CCCC3)c(C)c1,-23.9%,
O=c1c2cccnc2n(Cc2cccc(F)c2)c(=O)n1Cc1ccccc1Cl,7.27%,
CSc1ccc(NC(=O)Cn2nnnc2-c2ccccc2F)cc1,-16.4%,
CC(=O)N=c1ncn(CC(COC(C)=O)OC(C)=O)c2nc[nH]c12 (stereo not given),-9.65%,
CCCC(=O)Nc1cc2nn(-c3ccccc3)nc2cc1C,1.96%,
COc1ccc(Nc2ncc(F)c(N3CCOCC3)n2)cc1,-20.2%,
COc1ccc(CCNC(=O)C(=O)NCC(c2ccco2)S(=O)(=O)c2cccs2)cc1OC (stereo not given),-2.6%,
Cc1csc2nc(COc3ccc(NC(=O)COc4ccccc4)cc3)cc(=O)n12,-17.5%,
COc1cccc(CN2CCc3nc(SCC(=O)Nc4ccccc4)[nH]c(=O)c3C2)c1,-12.3%,
Cc1cc(C)cc(OCC(=O)Nc2nc(-c3ccc(F)cc3)ns2)c1,-24.2%,
O=C(CC1N=C2c3ccccc3N=C(SCc3cccc(Cl)c3)N2C1=O)NCc1ccc2c(c1)OCO2 (stereo not given),-21.7%,
CCOc1ccc(N(CC)C(=O)C2CCN(S(=O)(=O)c3cccc4nonc34)CC2)cc1,-12.3%,
O=C(Nc1ccccc1Br)c1cc(CN2CCCC2)on1,-12.3%,
COCCNC(=O)CSc1nc(-c2ccccc2)[nH]c1-c1ccc(C)cc1,-23.3%,
O=C(OCc1cc(=O)n2nc(C3CC3)sc2n1)c1ccccc1Cl,-14%,
CC(C)(C)n1c(=O)[nH]c2c(c1=O)CCC2,4.4%,
COc1ccccc1C(=O)Nc1ccc(Nc2ccccc2)cc1,3.79%,
CCc1cc2c(cc3c(=O)n(CC(=O)N4CCN(c5cc(Cl)ccc5C)CC4)nc(CC)n32)s1,-21.8%,
O=C(c1ccc2c(c1)N(Cc1ccccc1)C(=O)c1ccccc1S2(=O)=O)N1CCC(Cc2ccccc2)CC1,-15.2%,
O=[N+]([O-])c1ccc(N2CCN(c3ccc(O)cc3)CC2)c(Cl)c1,,44.7 µM (active)
COc1ccc(-c2c(-c3cc(OC)cc(OC)c3)n(C)c3ccc(-c4ccn[nH]4)cc23)cc1,,22.4 µM (active)
Cn1c(=O)c2c(SCC(=O)N3CCc4ccccc43)nc(-c3ccc(Cl)cc3)nc2n(C)c1=O,-8.77%,

Compound,"activity change, negative = inhibition",Potency
N#Cc1nc(/C=C/c2ccc(F)cc2)oc1NCc1ccc(F)cc1,-8.8%,
CCC(=O)N1CCc2cc(S(=O)(=O)NC(Cc3ccccc3)C(=O)NCc3ccc(C)cc3)ccc21 (stereo not given),-3%,
Cc1ccnc2nc(C(=O)Nc3nnc(-c4ccccc4)o3)nn12,-18% [at 57.1 µM],
Nc1ccn(C2CC(O)C(CO)O2)c(=O)n1 (stereo not given),-6.47%,
CCN1CCc2nc3sc(C(=O)Nc4ccccc4OC(F)(F)F)c(N)c3cc2C1,-23.5%,
CCOC(=O)C1(CCOc2ccccc2)CCN(Cc2ccc(C#CCCO)cc2)CC1,-15.1%,
Cc1cc(N2C(=O)C(O)=C(C(=O)c3ccc(C)o3)C2c2ccc(OCc3ccccc3)cc2)no1 (stereo not given),,44.7 µM (active)
CCN(C(=O)Cn1cc(S(=O)(=O)N2CCN(c3ccccc3F)CC2)c2ccccc2c1=O)c1ccc(C)c(C)c1,-16.1%,
O=C1C=CC(=O)N1c1ccc(N2CCCCC2)cc1,,20 µM (active)
Cc1nn2c(=O)cc(COC(=O)CNC(=O)c3ccc(F)cc3)nc2s1,-14.3%,
Cn1nnc2c(N3CCN(c4ccccc4)CC3)ncnc21,-9.42%,
Cc1ccc(-c2cc(C(=O)NC3CCN(Cc4ccccc4)CC3)c3ccccc3n2)cc1,-14.5%,
Cc1ccc(C)c(Nc2nnc(-c3ccc(C)c(S(=O)(=O)N4CCCCC4)c3)c3ccccc23)c1,-15.7%,
Cc1ccccc1C(=O)NCc1nc(-c2ccc(Cl)cc2)no1,-14.9%,
O=C(OC12CC3CC(CC(C3)C1)C2)c1ccc(NCc2cc(O)ccc2O)cc1,,56.2 µM (active)
Cc1cc2c(cc1C)NC1(C[C@H]3CCC(=O)N4CC[C@@H](C1)[C@@H]34)C(=NC(C)(C)CC(C)(C)C)N2 (stereo not given in full),,15.8 µM (active)
CN(C)Cc1cn(-c2ccccc2)nc1-c1ccccc1,-7.09%,
C=Cc1ccc(C(=O)N2CCCC(CCC(=O)N3CCN(c4ccccn4)CC3)C2)cc1 (stereo not given),,56.2 µM (active)
CC1CCN(CCC(=O)Nc2ccccc2)CC1,-6.38%,
CCOc1ccc(N2CC(C)Cn3c2nc2c3c(=O)n(Cc3c(F)cccc3Cl)c(=O)n2C)cc1 (stereo not given),5.3%,
CCc1ccc(S(=O)(=O)N/N=C\c2ccc([N+](=O)[O-])o2)cc1,,50.1 µM (active)
CCn1c(C(=O)Nc2cc(Cl)ccc2C)cc2sc(Cl)cc21,4.73%,
Cc1ccc(C(=O)CC2(O)C(=O)N(CCc3ccccc3)c3ccc(Br)cc32)cc1 (stereo not given),-25.3%,
Oc1c(CN2CCOCC2)ccc(CN2CCOCC2)c1O,,3.55 µM (active)
CCc1nn(CC(=O)N2CCN(c3cccc(C(F)(F)F)c3)CC2)c(=O)c2cc3occc3n12,-7.05%,

Compound,"activity change, negative = inhibition",Potency
NC(=O)C1CCN(C(=O)c2ccc3c(=O)n(Cc4cccc(Br)c4)c(=S)[nH]c3c2)CC1,-31.2%,
COc1cccc(/C=N\NC(=O)C2=NNC(=O)C2C)c1O (stereo not given),,56.2 µM (active)
O=C(Cn1cncn1)N/N=C/c1c2ccccc2cc2ccccc12,5.2%,
Cc1ccc(OCCCCN2CCCCC2)c(Br)c1,,0.794 µM (active)
CNc1nc(Nc2ccc(C)c(Cl)c2)nc(N)c1[N+](=O)[O-],-13.8% [at 57.1 µM],
Cn1c(CC(=O)Nc2ccccc2)nnc1SCC(=O)c1ccccc1,-9.68%,
COC(=O)c1ccc(/C=N/NC(=O)C(=O)N2CCCCCC2)cc1,7.78%,
Cc1cccn2c(=O)c(C(=O)NC(C)c3ccccc3)cnc12 (stereo not given),-5%,
O=[S+]([O-])(c1ccc(OC(F)(F)F)cc1)N1CCN([S+](=O)([O-])c2ccc3c(c2)OCCO3)CC1,-25.3%,
COc1ccc(NC(=O)CSc2nc(N)c(-c3ccccc3)c(=O)[nH]2)cc1,-3.68%,
O=C(/C=C/c1ccccc1)N1CCN(Cc2cc(=O)n3nc(-c4ccccc4F)sc3n2)CC1,-0.325%,
O=C(/C=C/c1ccccc1)Nc1cc(-c2nc3cc(Cl)ccc3o2)ccc1Cl,1.49%,
Cc1n[nH]c(=O)n1-c1ccc(C(C)C)cc1,-2.28%,
O=c1[nH]n(-c2ccc([N+](=O)[O-])cc2)c(=O)c2ccccc12,,39.8 µM (active)
COc1ccc(/C(O)=C2\C(=O)C(=O)N(Cc3ccco3)C2c2ccc(OC)cc2OC)cc1 (stereo not given),,20 µM (active)
Cc1c(OC(C)C(=O)N[C@@H](Cc2ccccc2)C(=O)O)ccc2c3c(c(=O)oc12)CCCC3 (stereo not given in full),-10.9%,
Cc1cc(NC(=O)C2CCC(CNS(=O)(=O)c3ccc(Br)s3)CC2)ccc1Br (stereo not given),-1.03%,
COc1ccc(S(=O)(=O)N2CCCC(C(=O)N3CCN(C)CC3)C2)cc1C (stereo not given),-6.21%,
COc1ccccc1CN1CCCC(N2CCN(c3ccc(F)cc3)CC2)C1 (stereo not given),-23.8%,
COC(=O)c1ccc(Oc2nc(Nc3ccc(F)cc3)nc(N3CCCC3)n2)cc1,-6.45%,
O=C(c1ccc2c(=O)n(Cc3ccco3)c(=S)[nH]c2c1)N1CCCC1,-18.4%,
COc1ccc(CC(=O)NCCc2sc3nc(-c4ccc(OC)cc4)nn3c2C)cc1,-20.8%,
Cn1c(=O)c2sccc2n2c(CCC(=O)NCc3ccccc3Cl)nnc12,-16%,
Cc1nnc(SCC(=O)NCc2ccccc2Cl)c2nn(-c3ccccc3)c(C)c12,-5.86%,
CCOc1ccc(NC(=O)Nc2cc(C)on2)cc1,-0.741%,
